We go through 12 compounds from PubChem BioAssay (NCI).

This is part of a sample that, as a whole, favours compounds with a hit. Of some 83,000 tested, about 20% had one in any assay.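 Values shown are percent growth following 48 h exposure of cells in 96-well plates to a single concentration of compound; below 10 was considered active.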 Values without a mark were called inactive. Calls of active or inactive are those of the source.

For the first test, the system named is IGROV1 ovarian. Briefly: NCI-60 one-dose screen, 48 h (100 = growth as untreated, 0 = no growth, -100 = all killed). The settings on record: 10 µM unless noted.
`COc1ccc2[nH]c(O)c(N=Nc3nc(-c4ccccc4)cs3)c2c1`: the growth was 36.1%.

Consider `COc1ccc(N=Nc2c(N)nn3c(N)c(C#N)c(-c4ccc(F)cc4)nc23)cc1`, for which the growth is 76.9%.

Regarding `C=CCSc1nnc(-c2ccc(-c3nc4ccccc4[nH]3)cc2)o1`, the growth was 101%.

For the compound `Cc1oc(-c2ccccc2)nc1CN[C@@H]1C[C@@H]2C[C@H]([C@H]1C)C2(C)C`, the growth is 37.6%.

Turning to `COc1ccc(NC2=C(I)C(=O)C(C)=C(C)C2=O)cc1`, the growth is 15.3%.

Another test deals with OVCAR-3 ovarian. Described as above. The settings on record: 10 µM unless noted.
Turning to `O=C(Nc1nc2ccccc2s1)Nc1ccccc1Cl`, the growth was 111%.

For the compound `Cc1ccc(C(=O)Nc2cc(-n3ccnc3C)cc(C(F)(F)F)c2)cc1C#Cc1cnc2cccnn12`, the growth is 37.8%.

With `O=C(c1ccc(O)cc1)C1[C@H](c2ccc(Cl)cc2)[C@@H](c2ccccc2)NC12C(=O)Nc1ccccc12` (some centres not stated), the growth is 6.48% (active).

Consider `COc1ccc(-c2nc3ccc(-c4nnc(SCC(=O)Nc5ccc(/C(C)=N\O)cc5)o4)cc3[nH]2)cc1`, for which the growth is 63.3%.

`C[C@H]1[C@@H](CC(=O)N[C@@H](Cc2coc3ccccc23)B(O)O)O[C@@H]2OC3(C)CC[C@H]4[C@H](C)CC[C@@H]1[C@@]24O3`: the growth was 3.84% (active).

As to `Cc1cc(C(NC(=O)C2CC3(CC(Nc4cccc5c4C(=O)N(C4CCC(=O)NC4=O)C5=O)C3)C2)c2ccc3c(c2)OC(F)(F)O3)c(O)c2ncccc12` (configuration not stated), the growth is 16.1%.

Take `NC(=O)c1ccc(-c2ccc3ncnc(N4CCc5cc(F)c(Cl)cc54)c3c2)cn1`: the growth is 64.8%.
